Assay outcomes: PubChem, National Center for Advancing Translational Sciences (NCATS)
Rows were chosen to be rich in hits. Some 7.9% of all compounds tested hit in one or more screens of this group.
HT1080-NT tox: kills 2HG-producing HT-1080-NT fibrosarcoma cells; HT-1080-NT fibrosarcoma viability, CellTiter-Glo ATP luminescence, 48 h; Potency, µM (doses to about 46.1 µM), inactives show at the highest dose activity, negative = less viability, hits mostly cytotoxic; 360,000 tested, 1.6% active; AID 686970;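 further: NT is the 2HG producing partner of a matched IDH1 knockdown line; 0% = DMSO-treated cells and -100% = media-only wells without cells; nearly all actives have a fitted effect of over 55% in size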
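Compounds were tested in concentration-response format on HT-1080-NT cells for 48 hours at 37 degrees C. Cell viability came from CellTiter-Glo luminescence; curves were classified by r2, response magnitude and activity.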
KB-V1 cytotox: kills drug-selected multidrug resistant KB-V1 cells | KB-V1 MDR cells viability, CellTiter-Glo, 72 h | Potency, µM (doses to about 46.1 µM), usual class: cytotoxic | 400,000 tested, 3.4% active | AID 1347076; further: on the % scale 0 is the no-effect control and ±100 the full control effect; nearly all actives have a fitted effect of over 60% in size
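KB-V1, DMEM (no phenol red) + 10% FBS; cpd pin-transferred, titration series; 72 h, 37 degrees C; CellTiter-Glo, luminescence. Data normalized, curve-fit.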
MCF10A rereplic: induces DNA re-replication in MCF 10a normal breast cells; MCF 10A DNA re-replication, Hoechst nuclear intensity, 48 h; Potency, µM (series often up to 46.1 µM), for the others: top-dose activity, positive = re-replication, most hits filed as activators; 350,000 tested, 2.9% active; AID 624296; further: % of control where 0% means no effect; nearly all actives have a fitted effect of over 50% in size
SW480 rerep: inducers of DNA re-replication in SW480 colon cancer cells | SW480 DNA re-replication, Hoechst DNA content imaging, 48 h | Potency, µM (doses to about 46.1 µM), for inactives: at the top dose re-replication activation, usual class: activators | 340,000 tested, 1.8% active | AID 624297; further: % of control where 0% means no effect; nearly all actives have a fitted effect of over 55% in size
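Image-based DNA-content assay: after two days of treatment, nuclei were labelled with the DNA dye Hoechst and imaged, and hits were compounds raising the count of nuclei showing high fluorescence intensity.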
HT1080 IDH1KD tx: toxicity to HT-1080 IDH1 knockdown cells (counter line). Potency, µM (top dose mostly 46.1 µM), inactives show top-dose activity, negative = toxicity, hits mostly cytotoxic. 360,000 tested, 2% active. HT-1080 IDH1 knockdown viability, ATP luminescence, 48 h;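 further: 0% = DMSO wells and -100% = cell-free medium wells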
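Knockdown cells (IDH1KD HT-1080) received compounds 2 h after plating at 750 cells/well and were kept 48 h at 37 °C in 5% FBS RPMI. A CellTiter-Glo luminescence read gave % activity for curve fitting.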
KB-3-1 cytotox: KB-3-1 parental cell cytotoxicity; KB-3-1 viability, CellTiter-Glo ATP luminescence, 72 h; Potency, µM (top dose mostly 46.1 µM), usual class: cytotoxic; 400,000 tested, 1.4% active; AID 1347075; further: on the % scale 0 is the no-effect control and ±100 the full control effect; nearly all actives have a fitted effect of over 60% in size
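KB-3-1 cells, DMEM (no phenol red) + 10% FBS; compound by pin transfer, 72 h, 37 °C. Readout: CellTiter-Glo luminescence after 10 min. Data normalized, curve-fitted.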
* marks the source's active call; other numbers are inactive results; i = inactive; ? = inconclusive; / = not tested or not shown; [ ] = dose if it differs, or a comment. The call rests on the fitted dose curve; in most records, active means well fitted curve in the direction sought with a large enough effect; inconclusive means small, poorly fitted or top-dose-only effect, or another doubt; inactive means no such curve, though single readings can be large; an effect the other way counts as inactive or inconclusive. Potency means the concentration at half of the fitted maximal effect.

SMILES	HT1080-NT tox	KB-V1 cytotox	MCF10A rereplic	SW480 rerep	HT1080 IDH1KD tx	KB-3-1 cytotox
COC(=O)c1ccc(/C=N\N2CCN(Cc3ccc(C)cc3)CC2)cc1	1%	8.2µM*	3%	0%	-5%	i
Fc1ccccc1CSc1nnc(-c2cnccn2)n1Cc1ccco1	0%	18µM*	-59%	-93%	15%	i
Cc1ccc(-c2csc3ncnc(N4CCN(C(=O)c5ccco5)CC4)c23)cc1	?	21µM*	22%	6%	?	i
c1cc2c(cc1-c1csc(NNC3=NCCCCC3)n1)OCCO2	-27%	i	1%	-3%	-14%	i
CCCCNC(=O)c1ccc2c(c1)ncn2C1CCCCC1	10%	i	3%	-8%	4%	i
O=C(c1cccn2c(=O)c3ccccc3nc12)N1CCN(c2ccccn2)CC1	24%	9.2µM*	-1%	-17%	5%	i
COc1cc(C)ccc1OCCOCCOc1ccccc1[N+](=O)[O-]	1%	i	4%	1%	2%	i
Cc1c(C(=O)N(C)Cc2ccc(F)cc2)sc(=O)n1Cc1ccccc1C#N	6%	?	/	/	-13%	i
O=C(CCN1C(=O)/C(=C\c2ccccc2)SC1=S)N1CCCCC1	-1%	i	?	1%	?	?
O=C1C=C(c2ccc(Oc3ccccc3)cc2)C[C@@H](c2ccc(F)cc2)C1	-3%	i	?	-6%	0%	i
Cc1nnc(SCC(=O)Nc2cccnc2Cl)s1	6%	i	-2%	-273%	3%	i
COc1ccc2c(n1)Sc1nc3ccccc3nc1N2	24%	i	21µM*	?	13%	i
CCOc1ccc(NS(=O)(=O)CC23CCC(CC2=O)C3(C)C)cc1 (stereo unspecified)	2%	18µM*	13%	-10%	0%	i
Cc1cc(C)c(C#N)c(Oc2ccc(O)cc2)n1	?	i	7%	0%	-1%	i
O=C1CC(N(CCc2ccccc2)C(=S)Nc2ccccc2)C(=O)N1c1ccc(F)cc1 (stereo unspecified)	?	i	18µM*	22%	?	?
COc1ccc(C(=O)NCCNc2nc3c(C)cccc3cc2C#N)cc1OC	-8%	i	0.58µM*	2.6µM*	-6%	?
CCOC(=O)Nc1cccc2ccccc12	3%	i	-4%	-2%	2%	i
O=C1CN(C(=O)c2ccc(Cl)c(S(=O)(=O)N3CCc4ccccc43)c2)c2ccccc2N1	7.3µM*	?	?	?	?	?
COc1ccc(-c2nn3c(-c4ccccc4)nnc3s2)cc1	-19%	?	?	-6%	-22%	?
CC1CCc2nc3ncn(Cc4ccccc4F)c(=O)c3cc2C1 (stereo unspecified)	/	i	/	/	/	i
Cn1c(=O)c2cc(NC(=O)Cc3cccnc3)ccc2n1-c1ccc2ccccc2c1	?	?	/	/	18µM*	?
Cc1ccc(/C=N/c2sc(Cc3ccccc3)c(C)c2C(N)=O)o1	?	?	?	-442%	-20%	?
Cc1c(C(=O)OCC(C)C)[nH]c2c1C(=O)CC(c1cccs1)C2 (stereo unspecified)	1.6µM*	?	?	3.7µM*	1.3µM*	?
COc1cc2c(cc1OC)C(C1C(=O)CC(C)(C)CC1=O)N(C(=O)CCl)CC2 (stereo unspecified)	-4%	i	4%	-7%	-23%	i
CCCN(CCC)CC(O)Cn1c2ccccc2c2ccccc21 (stereo unspecified)	-3%	i	-9%	?	6%	i
SMILES	HT1080-NT tox	KB-V1 cytotox	MCF10A rereplic	SW480 rerep	HT1080 IDH1KD tx	KB-3-1 cytotox
O=C(N/N=C(\c1ccccc1)c1ccccn1)c1cccc([N+](=O)[O-])c1	?	i	5%	-4%	?	?
Cc1ccc(C)c(NC(=S)NCc2ccc3[nH]c4c(c3c2)CCCC4)c1	?	?	?	?	-20%	?
COc1ccccc1CNc1nc(NCc2cccc(OC)c2OC)c2sccc2n1	21µM*	21µM*	/	/	?	i
CCOC(=O)C1CCCN(c2nc(C)nc3c2oc2ccccc23)C1 (stereo unspecified)	?	8.2µM*	57%	29%	?	i
CC(C)c1ccc(NC(=O)Cn2cc(S(=O)(=O)N3CCN(c4ccccc4F)CC3)c3ccccc3c2=O)cc1	/	i	/	/	/	i
Cc1c2ccncc2cc2c1[nH]c1ccccc12	18µM*	?	16µM*	23µM*	13µM*	?
c1ccc(COCCN2CCN(CCOCc3ccccc3)CC2)cc1	-2%	23µM*	-1%	-2%	0%	i
CCN(CC)c1ccc2c(c1)oc(=O)c1c(Cl)cc(=O)oc12	?	?	?	9.2µM*	2.6µM*	?
Cc1nn(C(C)C(=O)Nc2cccc(F)c2)c(=O)c2c1sc1ccccc12 (stereo unspecified)	/	i	/	/	/	i
Cc1ccc(OCC(=O)Nc2cc(-c3nc4cc(Cl)ccc4o3)ccc2C)c(C)c1	/	i	/	/	/	i
COc1ccc(/C=C/CN2CCC(CO)(Cc3ccccc3Cl)CC2)cc1	23µM*	?	?	?	23µM*	?
CN(C)c1nc(SCCOC(=O)c2ccccc2)nc(N(C)C)n1	3%	?	5%	5%	7%	i
COc1ccc(C(C(=O)NC(C)(C)C)n2c(-c3ccc(=O)[nH]c3)nc3ccccc32)cc1 (stereo unspecified)	13µM*	i	/	/	8.2µM*	?
OC(COc1ccc(CNCCc2ccc(C(F)(F)F)cc2)cc1)CN1CCCCC1 (stereo unspecified)	23µM*	?	?	?	23µM*	?
O=S(=O)(c1ccc(C(F)(F)F)cc1)N1CCN(c2nc(-c3cccs3)nc3ccccc23)CC1	5%	/	/	/	-3%	/
N#CC1=C(N)NC(SCC(=O)O)=C(C#N)C12CCCC2	10%	?	-2%	-4%	18%	i
CCOCCCNC(=O)c1c(N)n(-c2ccc3c(c2)OCO3)c2nc3ccccc3nc12	7%	i	23µM*	9.2µM*	-1%	i
